Source: PubChem (National Center for Advancing Translational Sciences (NCATS))
Hits are enriched below; roughly 2.6% of the tested compounds scored in any of these assays.
FH mod = Identification of activators of human fumarate hydratase by quantitative high-throughput screening. 0.22% of 54,000 active. AID 1347055, 2019. FH coupled MDH/diaphorase resazurin fluorescence, 15 min. Fumarate hydratase, mitochondrial (Homo sapiens), P07954. Potency, µM (highest dose often 79.9 µM), actives largely listed as inhibitors; also: the screen sought activators but most active calls are inhibition curves; nearly all actives have a fitted effect of over 45% in size
TSG101-PTAP inh = TSG101-PTAP interaction inhibition, HIV-1 budding; Fluorescence polarization, FITC-PTAP peptide/Tsg101, 20 min; Potency, µM (doses to about 115 µM), actives largely listed as inhibitors; 44,000 tested, under 10 active
Target sequence (Q99816 whole entry, looked up): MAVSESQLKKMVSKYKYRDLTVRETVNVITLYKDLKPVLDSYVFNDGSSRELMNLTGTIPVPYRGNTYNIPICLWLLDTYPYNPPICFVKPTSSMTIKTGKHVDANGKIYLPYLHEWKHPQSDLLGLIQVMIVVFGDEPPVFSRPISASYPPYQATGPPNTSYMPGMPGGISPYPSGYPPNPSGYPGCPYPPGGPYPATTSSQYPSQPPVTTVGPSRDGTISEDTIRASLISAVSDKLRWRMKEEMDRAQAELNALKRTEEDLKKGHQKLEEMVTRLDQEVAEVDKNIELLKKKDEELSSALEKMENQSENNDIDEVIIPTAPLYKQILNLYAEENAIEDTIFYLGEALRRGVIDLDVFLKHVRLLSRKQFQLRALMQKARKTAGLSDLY
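Compounds pinned into 10 uM Tsg101 binding domain, then 50 nM FITC-PTAP peptide added in pH 7.5 HEPES buffer; FP read after 20 min, room temperature. Total S+P intensity flags fluorescent compounds; active cut-off <25 µM, efficacy <60%.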
GALK inh = inhibits human galactokinase | P51570 | Potency, µM (series often up to 57.5 µM), most hits filed as inhibitors | recombinant GALK, Kinase-Glo ATP luminescence, 1 h | 44,000 tested, under 10 active
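Reactions with and without enzyme served as controls. GALK at 5 nM phosphorylates 100 uM galactose using 35 uM ATP (HEPES pH 8.0, Mg2+) for 1 h at RT, with luminescence read 10 min after adding Kinase-Glo Plus.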
GALC G270D up = enhancers of human galactocerebrosidase G270D mutant activity in cells; 145M-Twi-hGALC-G270D cells (Twitcher mouse brain line with human GALC G270D), HMU-beta-Gal fluorescence, 48 h; Potency, µM (doses to about 57.5 µM), usual class: activators; 0.1% of 45,000 active; also: nearly all actives have a fitted effect of over 65% in size
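Brain-derived Twitcher mouse 145M-Twi cells stably expressing human GALC-G270D or wild-type GALC, treated live, then residual GALC activity read by fluorescence of HMU-b-Gal substrate (0.1 mM final) in citrate-phosphate buffer pH 5.2 with sodium taurocholate. Signal increase indicates enhancement.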
B2AR arrestin ag = agonists recruiting beta-arrestin to human beta2-adrenergic receptor. HTLA Tango cells, beta-arrestin recruitment, luciferase luminescence, 18 h. Potency, µM (titrated, usually from 46.1 µM), most hits filed as activators. 44,000 tested, under 10 active
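Tango cells (recombinant beta2-AR, beta-arrestin, tTA-driven luciferase), 1500/well in DMEM 1% FBS, treated 18 h at 37 °C with compounds up to 46 µM; luciferin mix added, luminescence read after 15 min; %activity curves fitted and curve-classed.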
GPR32 ag = GPR32 (DRV1) agonism, beta-arrestin recruitment; 2.5% of 48,000 active; O75388; CHO-K1 GPR32 beta-arrestin PathHunter luminescence, 90 min; zero percent set by DMSO-only wells; activation, % at 76.9 µM;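 active = activation of at least 60% and not above a set upper limit, about 1 call in 100 departs from these limits; inconclusive = activation of 40% to 60%, or above that upper limit; inactive = activation under 40%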
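PathHunter beta-arrestin recruitment in CHO-K1 cells stably expressing ProLink-tagged GPR32. Cells were exposed to compound for 90 min at 37 C, then chemiluminescence was read after 1 h detection at ambient temperature; DMSO served as basal control.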
Of the large screens only hits and unclear results are named; the others gave an inactive call. Unless noted, calls follow the shape of the dose curve; as a rule, active = well fitted curve in the direction sought with a large enough effect; inconclusive = small, poorly fitted or top-dose-only effect, or another doubt; inactive = no such curve, though single readings can be large; an effect the other way counts as inactive or inconclusive.

CC(Sc1nc2c(cnn2-c2cccc(Cl)c2)c(=O)[nH]1)C(N)=O (centres undefined)	none (no result: TSG101-PTAP inh, GALK inh, GALC G270D up, B2AR arrestin ag, GPR32 ag)
COc1ccc(NC(=O)Nc2cccc(-c3cn4cccnc4n3)c2)cc1	GPR32 ag 77
C=C[C@H]1[C@H](O[C@@H]2O[C@H](CO)[C@@H](O)[C@H](O)[C@H]2O)OC=C(C(=O)OC)[C@H]1CCOC(=O)c1cc(O)c(O)c(O)c1	none (no result: TSG101-PTAP inh, GALK inh, GALC G270D up, B2AR arrestin ag, GPR32 ag)
COc1ccccc1OC(C)C(=O)N1CCC(c2nc3ccccc3s2)CC1 (centres undefined)	GALC G270D up inconclusive, GPR32 ag 85
CCCCN(C)CC(O)Cn1cc(/C=C/C(=O)c2ccc(OC)c(OC)c2)c2ccccc21 (centres undefined)	GALC G270D up 32µM
CC(=O)c1cccc(NS(=O)(=O)c2ccc3[nH]c4c(c3c2)CCCCCC4)c1	FH mod inconclusive, GPR32 ag 100
COc1ccccc1NC(=O)COC(=O)CC(C)(C)CC1=NS(=O)(=O)c2ccccc2N1	B2AR arrestin ag inconclusive, GPR32 ag inconclusive
CCN(Cc1cc(Nc2nc(C)cn3c(-c4cn[nH]c4)cnc23)sn1)C(C)(C)CO	none (no result: TSG101-PTAP inh, GALK inh, GALC G270D up, B2AR arrestin ag, GPR32 ag)
COCCNC(=O)c1ccc2c(c1)N(Cc1ccc(C(F)(F)F)cc1)C(=O)c1ccccc1S2	none
CCOc1ccc(NC(=O)Cn2c(=O)oc3cc(S(=O)(=O)N4CCC(C)CC4)ccc32)cc1	GPR32 ag 117
CC(=O)c1cccc(NS(=O)(=O)c2ccc3[nH]c4c(c3c2)CCCCC4)c1	FH mod inconclusive
O=C(COC(=O)CCCC1=NS(=O)(=O)c2ccccc2N1)Nc1ccc(Br)cc1	GPR32 ag inconclusive
CC(C=CC1=C(C)CCCC1(C)C)=CC=CC(C)=CC(=O)Nc1ccc(O)cc1	none (no result: TSG101-PTAP inh, GALK inh, GALC G270D up, B2AR arrestin ag, GPR32 ag)
O=C(O)c1cc(I)ccc1NC(=O)[C@H](Cc1ccccc1)NCc1ccccc1	none (no result: TSG101-PTAP inh, GALK inh, GALC G270D up, B2AR arrestin ag, GPR32 ag)
CCOC(=O)c1ccccc1NC(=O)CSc1cc(C)[nH]c(=O)n1	none
CC(=O)OC1CC(=O)C2(C)C3CC4=C(OC(C)CC4=O)OC3(C)CCC2C1(C)C (centres undefined)	none (no result: TSG101-PTAP inh, GALK inh, GALC G270D up, B2AR arrestin ag, GPR32 ag)
CC(=O)N[C@H](Cc1ccc(O)cc1)C(=O)N[C@H](CCCN=C(N)N)C(=O)N[C@H](Cc1ccccc1)C(N)=O	none (no result: TSG101-PTAP inh, GALK inh, GALC G270D up, B2AR arrestin ag, GPR32 ag)
Cc1cn2c(n1)Cc1ccc(Cl)cc1C(c1ccc(N)cc1)=N2	none (no result: TSG101-PTAP inh, GALK inh, GALC G270D up, B2AR arrestin ag, GPR32 ag)
O=C(NCCCNC(=O)c1ccc[nH]c1=O)c1cc(-c2ccccc2)on1	none (no result: TSG101-PTAP inh, GALK inh, GALC G270D up, B2AR arrestin ag, GPR32 ag)
O=S(=O)(Nc1cccc(Cl)c1)c1ccc2[nH]c3c(c2c1)CCCCCC3	FH mod inconclusive, GPR32 ag 62
CC[C@H]1OC(=O)[C@](C)(F)C(=O)[C@H](C)[C@@H](O[C@@H]2O[C@H](C)C[C@H](N(C)C)[C@H]2O)[C@](C)(OC)C[C@@H](C)C(=O)[C@@H](C)[C@H]2N(CCCCn3cc(-c4cccc(N)c4)nn3)C(=O)O[C@]12C	none (no result: TSG101-PTAP inh, GALK inh, GALC G270D up, B2AR arrestin ag, GPR32 ag)
COc1cccc(C(=O)Nc2cccc(-c3nc4ncccn4c3C)c2)c1	GALC G270D up inconclusive, GPR32 ag 61
O=c1[nH]cnc2nc[nH]c12	GPR32 ag 82 (no result: TSG101-PTAP inh, GALK inh, B2AR arrestin ag)
COc1ccc(-c2noc(C3CC(=O)N(c4ccccc4)C3)n2)c(OC)c1 (centres undefined)	GPR32 ag inconclusive
O=C(O)c1cc(O[C@@H]2O[C@H](CO[C@@H]3OC[C@@H](O)[C@H](O)[C@H]3O)[C@@H](O)[C@H](O)[C@H]2O)c2ccccc2c1O	none (no result: TSG101-PTAP inh, GALK inh, GALC G270D up, B2AR arrestin ag, GPR32 ag)
N#C/C(=C\c1ccc(O)c(O)c1)C(=O)Nc1ccccc1	FH mod 14µM (no result: TSG101-PTAP inh, GALK inh, GALC G270D up, B2AR arrestin ag)
CCCCN(C)CC(O)Cn1cc(/C=C/C(=O)c2ccc(Br)cc2)c2ccccc21 (centres undefined)	GALC G270D up inconclusive, GPR32 ag 74
O=C(Nc1ccc(-c2cn3cccnc3n2)cc1)c1cc(Br)ccc1Cl	GPR32 ag 83
CCc1ccc(NC(=O)Cn2c(=O)oc3cc(S(=O)(=O)N4CCCCCC4)ccc32)cc1	none
